Shown are actives, neighbours in structure and some others; about 12% of the full set was active somewhere.
Pf growth 96h: inhibits malaria parasite growth, 96 h; AID 504834; Potency, µM (highest dose often 28.7 µM), hits mostly inhibitors; 6.9% of 320,000 active; P. falciparum luciferase reporter growth, 96 h
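Cell-based qHTS: luciferase-tagged P. falciparum in erythrocytes (2% hematocrit, 0.05% parasitemia final) incubated with compounds for 96 hours, 37 C, 5% CO2; luciferase detection reagent then added and luminescence measured.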
AmpC inh no detg: blocks E. coli AmpC beta-lactamase in detergent-free assay; P00811; AmpC nitrocefin hydrolysis, absorbance 480 nm, 0.0001% Triton; Potency, µM (highest dose often 57.1 µM), actives largely listed as inhibitors; 0.52% of 330,000 active; AID 485341; further: nearly all actives have a fitted effect of over 20% in size
Target sequence (P00811 whole entry, looked up): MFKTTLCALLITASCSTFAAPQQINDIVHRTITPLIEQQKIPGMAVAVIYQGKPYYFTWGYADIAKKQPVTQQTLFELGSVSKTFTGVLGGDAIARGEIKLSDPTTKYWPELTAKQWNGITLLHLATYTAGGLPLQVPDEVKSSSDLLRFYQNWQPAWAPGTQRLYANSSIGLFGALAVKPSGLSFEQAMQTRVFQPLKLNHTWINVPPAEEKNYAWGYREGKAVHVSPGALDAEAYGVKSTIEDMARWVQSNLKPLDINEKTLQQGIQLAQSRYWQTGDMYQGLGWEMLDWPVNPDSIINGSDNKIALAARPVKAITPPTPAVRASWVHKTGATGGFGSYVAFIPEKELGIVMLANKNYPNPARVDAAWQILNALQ
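20 mM phosphate pH 7.0 + 0.01% (detergent screen) or 0.0001% Triton X-100; 5.3 nM AmpC reagent; cpd preinc 15 min RT; nitrocefin (800 uM stock) to start; A480 q20 s × 4 min; Activity was normalised to no-enzyme and no-compound control wells.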
Sm TGR block: S. mansoni TGR enzyme inhibition; 3% of 360,000 active; Q962Y6; purified TGR, DTNB reduction, TNB absorbance 405 nm; Potency, µM (highest dose often 114 µM), hits mostly inhibitors; further: nearly all actives have a fitted effect of over 60% in size
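First, TGR (20 nM dispensed) and NADPH were mixed with compound. Second, a 15 min room-temperature incubation followed. Third, further NADPH and then DTNB were added to start the reaction. Finally, TNB absorbance was monitored kinetically.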
Pf growth 48h: P. falciparum growth inhibition at 48 hours (one generation); P. falciparum luciferase growth in erythrocytes, 48 h; Potency, µM (doses to about 28.7 µM), usual class: inhibitors; 5.9% of 310,000 active
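Cell-based growth assay: transgenic P. falciparum expressing firefly luciferase, cultured in red cells within RPMI 1640 containing 0.5% w/v Albumax, 24 mM bicarbonate and gentamycin. A drop in luciferase activity indicates inhibition.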
SARS PLP yeast: SARS-CoV PLP inhibition in yeast; 0.19% of 330,000 active; S. cerevisiae expressing SARS-CoV PLpro, growth rescue; Potency, µM (top dose mostly 32.9 µM), most hits filed as activators; AID 485353; calls by dose curve; further: nearly all actives have a fitted effect of over 55% in size
AmpC detergent: AmpC beta-lactamase inhibition with detergent present; Potency, µM (doses to about 114 µM), hits mostly inhibitors; P00811; 0.041% of 370,000 active; AmpC hydrolysis of nitrocefin, absorbance 480 nm, 0.01% Triton; further: nearly all actives have a fitted effect of over 25% in size
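AmpC (5.3 nM in the dispensed reagent) in 20 mM phosphate pH 7.0 with 0.01% (detergent screen) or 0.0001% Triton X-100 was preincubated with compounds for 15 min at room temperature. Nitrocefin was then added from an 800 uM solution, and hydrolysis was followed at 480 nm.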
Numbers stand for hits; . = inactive; ? = inconclusive; / = not tested or not shown; [ ] = another dose, or the depositor's remark. Unless noted, the call rests on the fitted dose curve; in most records, active means well fitted curve in the direction sought with a large enough effect; inconclusive means small, poorly fitted or top-dose-only effect, or another doubt; inactive means no such curve, though single readings can be large; an effect the other way counts as inactive or inconclusive.

SMILES	Pf growth 96h	AmpC inh no detg	Sm TGR block	Pf growth 48h	SARS PLP yeast	AmpC detergent
CCCCNc1ncnc2c1cnn2-c1ccccc1	12µM	.	.	.	.	.
CC(C)CNC(=S)N1CCC(NC(=O)c2ccco2)CC1	11.7µM	.	.	.	.	.
O=C(Cc1ccc(S(=O)(=O)N2CCCC2)s1)N1CCN(c2ccccc2)CC1	?	.	.	.	.	.
Cc1ccc(C2=NN(C(=O)CSc3nnnn3C)C(c3ccco3)C2)cc1 (centres undefined)	.	.	?	?	/	.
CCN(CC)S(=O)(=O)c1ccc(/C=C/C(=O)Nc2ccc(F)c(F)c2F)cc1	?	.	.	9.3µM	.	.
C=C1C(=O)C=C2CN(C(=O)c3ccccc3)[C@@](Cc3ccc(F)cc3)(C(=O)OC)[C@@H]12	?	.	10µM	?	.	.
CCCC(=O)NC(=S)Nc1cccc(Cl)c1N1CCCCC1	8.3µM	.	.	7.4µM	.	.
Cc1cc(C)n(-c2ccc(NC(=O)C3CCN(Cc4ccc(C)o4)CC3)cc2)n1	15µM	.	?	13µM	.	.
COc1cccc(NC(=O)CSc2nccn2-c2cccc(OC)c2)c1	12µM	.	.	.	.	.
O=C(N/N=C/c1coc2ccccc2c1=O)c1ccccc1	.	.	?	.	.	.
CCOC(=O)c1ccccc1NC1c2ccccc2C(=O)N1C1CCN(C(=O)OCC)CC1 (centres undefined)	?	.	.	1.65µM	.	.
Cc1ccc2[nH]c(=O)c(CN(Cc3ccco3)C(=O)N3CCOCC3)cc2c1	?	.	?	.	.	.
CCN(C(=O)/C=C/c1ccccc1)C1CCCCC1	13µM	.	.	.	.	.
O=C(OCC(=O)N1CCCCCC1)c1cccs1	.	.	.	.	.	.
COc1cc(OC)cc(C2=NC3(CCC(C)CC3)NC2=S)c1 (centres undefined)	.	.	.	10.4µM	.	.
CC(=O)Nc1cccc(C(=O)NCc2ccc3c(c2)CCN3C(=O)c2ccc(F)cc2)c1	/	/	.	/	/	.
CCC(C)Nc1nc(N)c([N+](=O)[O-])c(Nc2cc(OC)ccc2OC)n1 (centres undefined)	?	.	.	?	.	.
COc1cc(OC)c(OC)cc1CN1CCCC(C(=O)c2ccccc2SC)C1 (centres undefined)	3.7µM	.	.	.	.	.
COc1cccc(C2c3[nH]c4ccccc4c3C[C@H]3C(=O)N(C)CC(=O)N23)c1 (some centres undefined)	7.4µM	.	.	7.4µM	.	.
CCOC(=O)c1ccccc1NC(=O)N(C)CCc1c(C)nn(CC)c1C	/	/	.	/	/	.
O=C(CSc1ncn[nH]1)N1N=C2/C(=C/c3ccccc3)CCCC2C1c1ccccc1 (centres undefined)	7.38µM	.	.	?	?	.
Cc1ccc(C(C)C)c(OCC(O)CN(C)Cc2ccccc2)c1 (centres undefined)	2.1µM	.	.	/	.	.
CCc1ccc(-n2c(N3CCN(c4cccc(Cl)c4)CC3)nc3ccccc3c2=O)cc1	/	/	.	/	/	.
C/C(CC(=O)NC1CCCCC1)=N\NC(=O)COc1ccc(C)cc1Br	.	.	.	?	.	.
CCCc1nc2ccccc2n2c(-c3ccccc3)c3c(=O)n(C)c(=O)n(C)c3c12	/	/	.	/	/	.
CCOC(=O)C1CCN(CCC(=O)Nc2ccccc2OC)CC1	/	/	.	/	/	.
Cn1c(CC(=O)NNC(=O)c2ccccc2[N+](=O)[O-])nc2ccccc21	.	.	.	.	.	.
C=CCn1c(SCc2n[nH]c(=S)n2-c2ccccc2)nnc1-c1ccccc1	6.6µM	.	.	.	.	.
CCc1ccc(Nc2n[n+](-c3ccccc3)c(-c3ccc(SC)cc3)s2)cc1	4.7µM	.	.	?	.	?
CCN(Cc1ccc(OC)c(F)c1)C(=O)/C=C/c1ccc(S(=O)(=O)N2CCOCC2)cc1	9.3µM	.	.	10µM	.	.

Compound activity as filed in PubChem.
